From PubChem BioAssay
This is a sample that favours compounds with a hit; in the whole collection about 12% have one here.
PLK1 PBD block = inhibitors of human PLK1 polo-box domain binding; Potency, µM, inactives show max response, negative = inhibition, actives largely listed as inhibitors; Plk1 PBD binding of FITC phosphopeptide, fluorescence polarization; AID 720504; 360,000 compounds, 2.8% hits; note: series mostly up to about 57 µM; % is set by controls: 0 for no effect and ±100 for the full control effect; nearly all actives have a fitted effect of over 65% in size
G9a inh = inhibitors of human histone lysine methyltransferase G9a; 350,000 compounds, 8.8% hits; G9a H3K9 monomethylation, AlphaScreen, 2 h; Potency, µM (series often up to 102 µM), inactives show top-dose activity, negative = inhibition, most hits filed as inhibitors; note: % is set by controls: 0 for no effect and ±100 for the full control effect; nearly all actives have a fitted effect of over 75% in size
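AlphaScreen detection with an anti-monomethyl H3K9 antibody quantified product after a 2 h room-temperature reaction containing 500 nM biotinylated H3K9 peptide, 20 µM SAM and 20 nM enzyme, which had been preincubated 15 min with compound.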
JMJD2A Tudor = JMJD2A Tudor domain (human) inhibition; Potency, µM (highest dose often 114 µM), for inactives: top-dose activity change, negative = inhibition, hits mostly inhibitors; 390,000 compounds, 4.4% hits; AlphaScreen JMJD2A-Tudor / H3K4me3 peptide binding; note: % is set by controls: 0 for no effect and ±100 for the full control effect; nearly all actives have a fitted effect of over 50% in size
Sfp inh = blocks B. subtilis Sfp PPTase activity; Potency, µM, without a hit: largest response in the series, negative = inhibition, most hits filed as inhibitors; 310,000 compounds, 3.5% hits; AID 1490; Q9F4F7; Biochemical Sfp PPTase activity, qHTS;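 note: the enzyme is Sfp with the accession as filed and its product quenches rhodamine fluorescence; 0% = enzyme reaction without inhibitor and -100% = no enzyme wells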
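Reaction rates are the 30-min fluorescence difference (ex 525, em 598 nm) in wells containing 15 nM Sfp, 5 uM rhodamine-CoA and 12.5 uM BHQ-2-YbbR at pH 7.6 with 10 mM MgCl2.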
HP1b binding inh = blocks HP1-beta chromodomain binding to methylated histone tails | AlphaScreen HP1-beta / biotin-H3K9me3 peptide binding | Potency, µM (doses to about 114 µM), without a hit: top-dose activity change, negative = inhibition, actives largely listed as inhibitors | 390,000 compounds, 0.56% hits | AID 540317 | P83916; note: nearly all actives have a fitted effect of over 70% in size
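AlphaScreen: HP1-beta (50 nM) preformed 30 min with biotin-H3(1-18)K9me3 peptide (50 nM) in PBS pH 7.4, 0.01% Tween-20. Compound added for 30 min at RT, then streptavidin donor/nickel chelate acceptor beads (10 ug/mL) for 30 min.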
BAZ2B inh = blocks human BAZ2B | Q9UIF8 | AlphaScreen BAZ2B-H3K14Ac peptide displacement | Potency, µM (titrated, usually from 114 µM), without a hit: top-dose activity change, negative = inhibition, actives largely listed as inhibitors | 360,000 compounds, 4.4% hits | AID 504333; note: % is set by controls: 0 for no effect and ±100 for the full control effect; nearly all actives have a fitted effect of over 60% in size
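BAZ2B 50 nM plus b-H3(5-23)K14Ac 50 nM, PBS pH 7.4/0.01% Tween-20, 30 min RT; compound added (max 110 uM), 30 min RT; streptavidin donor/Ni-chelate acceptor beads 10 ug/mL final, 20 min dark; AlphaScreen read.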
* = called active by the depositor; ? = inconclusive; / = no result given; [ ] = dose if it differs, or a comment. Calls come from the whole dose curve; as a rule, active = well fitted curve in the direction sought with a large enough effect; inconclusive = small, poorly fitted or top-dose-only effect, or another doubt; inactive = no such curve, though single readings can be large; an effect the other way counts as inactive or inconclusive. Potency is the fitted concentration of half-maximal effect.

SMILES	PLK1 PBD block	G9a inh	JMJD2A Tudor	Sfp inh	HP1b binding inh	BAZ2B inh
CN(C)CCNC(=O)/C(=N\O)c1ccccn1	-2%	50µM*	-9%	?	20%	?
Cc1ccccc1NCc1nc2ccccc2n1C	0%	8%	-21%	12%	38%	-27%
CCOc1ccc(S(=O)(=O)NC(Cc2c[nH]c3ccccc23)C(=O)O)cc1 (centres undefined)	-13%	-18%	-23%	8%	24%	-13%
COc1ccccc1/C=c1\sc2nc(-c3ccccc3OC)nn2c1=O	-10%	/	-13%	-36%	17%	-26%
COc1ccc(N2CCN(C(=O)Nc3cccc(C(F)(F)F)c3)CC2)cc1	-9%	13µM*	?	7%	-11%	?
O=C(NNC(=O)c1cccnc1SCc1cccc([N+](=O)[O-])c1)c1ccc(F)cc1	-17%	?	-2%	8%	44%	2%
Cc1cccc(OCC(=O)NC2CCCCCC2)c1C	-13%	/	-5%	18%	31%	2%
Cc1cc(Cl)ccc1OCC(=O)NNC(=O)CCOc1ccccc1	2%	12%[2.33 µM]	3%	/	52%	4%
O=C(N/C(=C/c1ccc([N+](=O)[O-])cc1)C(=O)N1CCCC1)c1ccccc1	5%	22%	-7%	7%	-19%	-4%
OC(CN1CCCCCC1)CN(c1ccccc1)c1ccccc1 (centres undefined)	3%	-17%	-28%	-5%	3%	-15%
Cc1nc(SCc2nc3c(C)cccc3[nH]2)c2oc3ccccc3c2n1	/	/	?	/	11%	/
CC(=O)C1=C(O)C(=O)N(Cc2ccco2)C1c1ccccc1 (centres undefined)	2%	50µM*	?	56µM*	8%	?
O=C1NC(NS(=O)(=O)c2ccccc2)(C(F)(F)F)C(=O)N1CCc1ccccc1 (centres undefined)	-3%	8%	2%	15%	25%	3%
COc1ccc(-c2csc(NC(C)=O)n2)cc1OC	27µM*	-14%[59 µM]	56µM*	50µM*	-18%	-13%
COc1cc(OC)c2c(C)cc(=O)oc2c1C(CCN1CCN(c2ccccc2)CC1)c1ccc2c(c1)OCO2 (centres undefined)	-20%	-5%[12.7 µM]	28µM*	-5%	?	25µM*
CCC(=O)N1N=C(c2ccc(NS(C)(=O)=O)cc2)CC1c1ccc(N(C)C)cc1 (centres undefined)	-8%	45µM*	?	-2%	-15%	/
O=c1n(Cc2ccc(Cl)cc2)c2ccccc2c2nc(-c3ccccc3)nn12	/	-6%[59 µM]	-2%	/	39%	-5%
O=C(O)COc1c(-c2ccc(Cl)cc2)oc2ccccc2c1=O	-19%	?	-24%[57.1 µM]	12%	27%	-38%
CN(C)[C@H]1C(=O)C(C(=O)NCN2CCCC2)=C(O)[C@]2(O)C(=O)C3=C(O)c4c(O)cccc4[C@](C)(O)[C@H]3C[C@H]12	/	1.6µM*	/	?	/	/
CCOC(=O)[C@]12CCC=C1N(Cc1ccc3c(c1)OCO3)C(=O)[C@H](CC(=O)NCc1cccc(C(F)(F)F)c1)C2	-2%	/	/	/	/	/
Cc1ccc(S(=O)(=O)CCC(=O)Nc2nnc(-c3ccco3)o2)cc1	-5%	25µM*	18µM*	/	28%	?
CCN(CC)S(=O)(=O)c1ccc(-c2csc(C)n2)cc1	9.5µM*	/	?	-1%	22%	13%
Cc1cc(C)cc(NC(=O)C(=O)NCC2CCCN2S(=O)(=O)c2cccs2)c1 (centres undefined)	4%	10%[0.501 µM]	-23%	/	12%	8%
CCOc1ccccc1N1CCN(C2=C(NS(=O)(=O)c3cccs3)C(=O)c3ccccc3C2=O)CC1	-4%	?	8.9µM*	?	?	8.9µM*
Cc1cc(C)c(NC(=O)CSc2nnc(-c3ccccn3)n2N)c(Cl)c1	-17%	-33%	45µM*	-25%	-1%	14µM*
SMILES	PLK1 PBD block	G9a inh	JMJD2A Tudor	Sfp inh	HP1b binding inh	BAZ2B inh
CCC(C)NC(=S)N1CCN(Cc2ccc3c(c2)OCO3)CC1 (centres undefined)	?	25µM*	-7%[11.4 µM]	-8%	-11%	50µM*
NS(=O)(=O)c1ccc(NC(=O)CCCCC(=O)Nc2ccc(S(N)(=O)=O)cc2)cc1	-10%	9%	89µM*	1%	63%	-3%
C=C(C)C(=O)c1ccc2c(c1)OCO2	/	/	/	-19%	/	/
CC(C)(C)c1cc(CCC(=O)NNC(=S)NC(=O)c2ccccc2)cc(C(C)(C)C)c1O	?	28µM*	?	56µM*	8%	-34%
O=C(CCn1c(=O)oc2ccccc21)n1c(=O)oc2ccccc21	-27%	79µM*	-11%	-3%	34%	-35%
COC(=O)[C@H]1O[C@@H](c2cc(OC)c(C)c(OC)c2OCc2ccccc2)[C@H](C)[C@H]2O[C@@]12C	/	/	/	1%	/	/
C[N+]1(C)[C@@H]2CC(OC(=O)C(O)(c3cccs3)c3cccs3)C[C@H]1[C@@H]1O[C@@H]12 (some centres undefined)	/	-3%[12.7 µM]	/	7%	/	/
COc1ccccc1C1CCN(c2cc(O)ccc2[N+](=O)[O-])CC1	-5%	/	50µM*	4%	?	25µM*
Cc1ccc(NC(=O)CSCc2ccco2)cc1	-14%	-39%	-23%	-2%	14%	-20%
Cc1cc(C)nc(/N=C(\N)Nc2ccc(OCCC(C)C)cc2)n1	-4%	/	-27%	-16%	8%	-34%
O=C(Nc1ccc(N2CCCC2)cc1)c1cc([N+](=O)[O-])ccc1N1CCOCC1	-12%	/	45µM*	-5%	?	?
C=CCNc1oc(-c2ccc(-c3ccccc3)cc2)nc1C#N	/	/	79µM*	/	18%	/
CC(Cl)C(=O)c1ccc2c(c1)CCN2C(=O)C1CC1 (centres undefined)	19µM*	-45%	-10%	2%	25%	-17%
CN(C)C1CN(Cc2cn(Cc3ccc(Cl)cc3)nn2)S(=O)(=O)C1 (centres undefined)	-10%	/	/	/	/	/
COCCn1c(C)cc(O)c(C(c2ccccc2)N2CCN(c3ccc(F)cc3)CC2)c1=O (centres undefined)	/	?	-21%	/	38%	45%
CCOC(=O)c1cc2c(=O)n3ccccc3nc2n(Cc2ccco2)c1=NC(=O)c1ccc(OC)cc1	-8%	-12%	9%	?	22%	-8%
O=C1CC(C(=O)Nc2cccc(Cl)c2)n2ncnc2N1 (centres undefined)	3%	-3%	-10%	20%	34%	-14%
O=S(=O)(Nc1ccc(Br)cn1)c1ccc(Cl)s1	-4%	?	5%	21%	16%	-19%
N=c1oc2c3c4c(cc2cc1C(=O)Nc1ccccc1)CCCN4CCC3	3.4µM*	19%[59 µM]	25%	-26%	140%	21%
COc1ccc(C)cc1S(=O)(=O)NCC(c1ccc2c(c1)OCO2)N1CCN(C)CC1 (centres undefined)	-4%	11µM*	-4%	/	22%	9%
CC1CCC/C(=C(\C#N)c2nc(-c3cc4ccccc4oc3=O)cs2)C1 (centres undefined)	-13%	-3%[59 µM]	52%	-17%	116%	13%
COC(=O)c1cccc(NC(=O)CSc2nc(=O)cc(N)n2-c2ccccc2)c1	-6%	?	-22%	11%	-11%	56µM*
CCCCNC1=CC(=O)C(NCCCC)=CC1=O	-18%	/	40µM*	/	18µM*	/
N#CCN1CCN(CC(=O)c2ccc(Br)cc2)CC1	-4%	13µM*	-5%	0%	34%	-4%
